Pf growth 96h: Primary qHTS for delayed death inhibitors of the malarial parasite plastid, 96 hour incubation | Potency, µM (top dose mostly 28.7 µM), for the others: top-dose activity change, negative = inhibition, actives largely listed as inhibitors | 320,000 tested, 6.9% active | P. falciparum luciferase reporter growth, 96 h | AID 504834, 2011; active = well fitted inhibition curve with a large enough effect; inconclusive = small, poorly fitted or top-dose-only effect, or another doubt; inactive = no such curve, though single readings can be large or run the other way; note: potency is the fitted concentration of half-maximal effect; % is set by controls: 0 for no effect and ±100 for the full control effect
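Two parasite generations (96 h, 37 C, 5% CO2) of compound exposure in infected erythrocytes (0.05% parasitemia, 2% hematocrit). Luciferase-reporter P. falciparum; decreased luminescence indicates inhibited growth, aimed at apicoplast-acting delayed death.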
SARS PLP yeast: qHTS of Yeast-based Assay for SARS-CoV PLP; 330,000 tested, 0.19% active; S. cerevisiae expressing SARS-CoV PLpro, growth rescue; Potency, µM (doses to about 32.9 µM), for inactives: top-dose activity, positive = growth rescue, usual class: activators; note: potency is the fitted concentration of half-maximal effect; 0% is about no effect; nearly all actives have a fitted effect of over 55% in size
Shiga inhibitor: A qHTS for Small Molecule Inhibitors of Shiga Toxin. Vero cells, Shiga toxin protein synthesis inhibition reporter. inhibition, % at 38.7 µM. 290,000 tested, 9.2% active; in the data active = inhibition mostly above about 28%, no sharp cut-off; inactive = mostly below about 43%; note: 0% is about no effect
Cycloheximide cs: Cycloheximide Counterscreen for Small Molecule Inhibitors of Shiga Toxin | cell reporter, cycloheximide protein synthesis inhibition counterscreen | max response, % | 300,000 tested, 12% active | AID 2314, 2010; in the data active = max response mostly above about 13%, no sharp cut-off; inactive = mostly below about 14%; note: read at 38.3 µM for the half of the compounds with a filed dose; 0% is about no effect
Pf growth 48h: Primary qHTS for delayed death inhibitors of the malarial parasite plastid, 48 hour incubation; Potency, µM (top dose mostly 28.7 µM), inactives show at the top dose activity change, negative = inhibition, most hits filed as inhibitors; 310,000 tested, 5.9% active; P. falciparum luciferase growth in erythrocytes, 48 h; AID 504832, 2011; active = well fitted inhibition curve with a large enough effect; inconclusive = small, poorly fitted or top-dose-only effect, or another doubt; inactive = no such curve, though single readings can be large or run the other way; note: potency is the fitted concentration of half-maximal effect; % is set by controls: 0 for no effect and ±100 for the full control effect
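In quantitative HTS format, infected erythrocytes bearing luciferase-reporter parasites were treated for a single generation at 37 C. Luminescence after adding detection reagent served as the growth measure.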
NS1 inh: qHTS Assay for Inhibitors of Influenza NS1 Protein Function. Potency, µM (top dose mostly 46.1 µM), for inactives: at the top dose activity, positive = more growth. 270,000 tested, 0.4% active; note: potency is the fitted concentration of half-maximal effect; actives are rising curves; nearly all actives have a fitted effect of over 50% in size
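S. cerevisiae expressing influenza A NS1, grown in glucose, washed, then diluted 1:100 into pH 6.0 -URA galactose medium with 23 nl compound. Growth recovery read as OD600; NS1-free strain serves as control.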
NS1 inh valid: Assay for Inhibitors of Influenza NS1 Protein Function: Hit Validation; shares compounds with NS1 inh; influenza NS1 function cell assay, 15-point titration; activity change, negative = inhibition, % at 32.9 µM; 1,400 tested, under 10 active; AID 492980, 2010; note: 0% is about no effect
PR8 titer: Assay for Inhibitors of Influenza NS1 Protein Function: Influenza virus replication assay in MDCK cells infected with virus A/PR/8/34; shares compounds with NS1 inh; MDCK infected influenza A/PR/8/34, virus titer TCID50; active compounds read low; virus titer (log TCID50), log10 TCID50 at 5 µM; 95 tested, 30% active; call rule not given here
* hit, by the source's call; ? = inconclusive; · = no result given; [ ] = dose if it differs, or a comment. Rows were chosen to be rich in hits. Some 21% of all compounds tested hit in one or more screens of this group. Unless noted, calls come from the whole dose curve.

SMILES	Pf growth 96h	SARS PLP yeast	Shiga inhibitor	Cycloheximide cs	Pf growth 48h	NS1 inh	NS1 inh valid	others
Cc1ccc(NC(=O)CN2C(=O)S/C(=C/c3ccc(-c4cc(C(=O)O)ccc4C)o3)C2=O)cc1C	·	5%	-7	-2	2%	15%	·
Cc1cc(OCC#N)nc(N)n1	?	0%	-5	-2	3%	2%	·
CC1(C)C(c2ccco2)=[N+]([O-])C2(CCCCC2=O)N1O (stereo not drawn)	-5%	23%	10	1	-15%	-1%	·
COc1cc(C(c2c(C(=O)O)[nH]c3ccccc23)c2c(C(=O)O)[nH]c3ccccc23)ccc1OCc1ccccc1	13µM*	5%	·	-1	0%	6.3µM*	0
COC(=O)C(CC(C)C)NC(=O)/C=C/c1ccc(Cl)cc1 (stereo not drawn)	54%[5.75 µM]	0%	20	-3	?	·	·
O[C@H](CNc1ccccn1)c1ccccc1	·	·	·	·	·	-3%	·
CC(=O)c1cccc(N=Cc2c(O)ccc3ccccc23)c1	-8%	-5%	-3	2	12%	-2%	·
O=[N+]([O-])c1ccc(Sc2ccc(Cl)c(Cl)c2)nc1	-24%	-3%	-12	6	10%	15%	·
Cc1cccc(NC(=O)NCc2ccc3c(c2)cc(C)n3C)c1	10µM*	-15%	18	12	?	11µM*	13
CC(C)C(=O)NCC(c1ccc2c(c1)OCO2)N1CCOCC1 (stereo not drawn)	25%	-9%	9	-7	17%	-4%	·
Cc1ccc(NC(=O)COC(=O)c2ccc3c(c2)OCO3)cc1S(=O)(=O)N1CCCCC1	-1%	-2%	-6	-2	18%	10µM*	6
COc1ccc(N2CCOCC2)c(NC(=O)c2cccs2)c1	7%	-3%	-4	-1	32%	-16%	·
CN1CCN(S(=O)(=O)c2ccc(NC(=O)c3cccs3)cc2)CC1	21%	·	34	1	-26%	-5%	·
O=C(O)CC1S/C(=N\N=C2\C(=O)Nc3ccccc32)N(c2ccc(O)cc2)C1=O (stereo not drawn)	2%	0%	18	12	23%	3%	·
Cc1cc2ccccc2n1CCNC(=O)c1ccc(S(=O)(=O)N2CCCCC2)cc1	1.7µM*	6%	13	-2	2.1µM*	11µM*	0
O=C(O)CC(NS(=O)(=O)Cc1ccccc1)c1cccc([N+](=O)[O-])c1 (stereo not drawn)	-17%	-3%	-5	-5	32%	4%	·
O=C(O)c1ccc2c(c1)C(=O)N([C@H](Cc1c3ccccc3cc3ccccc13)C(=O)O)C2=O	8%	-1%	1	-1	0%	·	·
COc1ccc(N2C(=O)N3[C@H](c4cccc(C)c4)[C@@H]4C(=O)N(Cc5ccccc5)C(=O)[C@@H]4[C@]3(Cc3ccccc3)C2=O)cc1	4.7µM*	21%	0	5	?	14µM*	-11	PR8 titer=7.5*
COc1ccc2[nH]cc(CCNC(=O)CS(=O)(=O)Cc3ccccc3)c2c1	?	-6%	-1	-5	7%	-1%	·
CCOc1ccc(NC(=O)c2c(NC(=O)CNCCN3CCOCC3)sc3c2CCC3)cc1	6%	3%	5	12	0.33µM*	2.8µM*	-18
CCC(C)[C@@H](CN)NCC1(c2ccccc2)CC1 (stereo partly drawn)	?	1%	·	·	?	·	·
Cc1cc2cc(CNC(=O)c3ccc(S(=O)(=O)N4CCCCC4)cc3)ccc2[nH]1	?	2%	-6	-1	?	11µM*	18
FC(F)(F)c1cccc(NC(=S)N2CCN(c3cccc(C(F)(F)F)c3)CC2)c1	5.9µM*	5%	32	-6	-4%	?	31
COc1ccc(Cl)cc1NC(=S)NNC(=O)c1cccnc1	?	6%	-8	-1	?	·	·
Cc1cc2cc(CNC(=O)Nc3cccc(Cl)c3)ccc2n1C	2%	-5%	32	5	-9%	?	16
SMILES	Pf growth 96h	SARS PLP yeast	Shiga inhibitor	Cycloheximide cs	Pf growth 48h	NS1 inh	NS1 inh valid	others
C=CCN(Cc1cccs1)C(=O)CN1CCN(S(=O)(=O)c2ccc3c(c2)OCCCO3)CC1	?	-5%	·	·	?	·	·
Cc1ccc(C(=O)N/N=C\C2CC=CCC2)cc1[N+](=O)[O-] (stereo not drawn)	-6%	-4%	-5	8	26%	-11%	·
CC(C)(C)NC(=O)Cn1nnnc1-c1nonc1N	-22%	2%	3	13	15%	?	19
CCCn1c(C)cc(C(=O)CSc2nc3ccccc3c(=O)n2Cc2ccco2)c1C	?	13%	57*	49*	30%	8.9µM*	-15
COc1ccc(CC(=O)N/N=C/C=C/c2ccc3c(c2)OCO3)cc1OC	-13%	-1%	2	2	-9%	5%	·
CCN(CC)CCOc1ccc(-c2nc3cc(Cl)ccc3s2)cc1	?	·	·	·	-90%	·	·
CCOc1ccc(NC(=O)COC(=O)CCC(=O)c2cccs2)cc1	-16%	-11%	·	·	6%	·	·
O=C(O)c1ccccc1Nc1ccccc1C(=O)O	25%	3%	-8	2	-5%	?	·
CC(C)(C)c1nnc2sc(SCC(=O)c3ccc(Cl)cc3)nn2c1=O	0%	-5%	2	0	?	11µM*	26	PR8 titer=8.5
COCC(=O)N(CCc1ccc(OC)c(OC)c1)Cc1cc2cc(C)ccc2nc1Cl	3%	0%	9	13	-18%	·	·
CC(C)Cn1c(N)c(C(=O)COC(=O)c2ccc3ccccc3n2)c(=O)n(C)c1=O	4.1µM*	-2%	56	0	-17%	10µM*	-6
O=C(N/N=C/c1ccc(Cl)c([N+](=O)[O-])c1)c1cc(-c2ccc3c4c(cccc24)CC3)n[nH]1	?	1%	-6	-4	?	5µM*	-1
Cn1cc(S(=O)(=O)N2CCCC(C(=O)O)C2)cn1 (stereo not drawn)	17%	-3%	-5	1	-2%	·	·
CCOC(=O)C1(Cc2cccc(OC)c2)CCCN(C(=O)CCN2CCCO2)C1 (stereo not drawn)	59%	6%	148*	57*	-9%	?	-15
CCc1ccc(OCC(=O)NC(=S)Nc2ccc(S(=O)(=O)NC3CCCCC3)cc2)cc1	·	-9%	-18	1	3%	1%	·
O=C(COC(=O)c1cccc(S(=O)(=O)N2CCOCC2)c1)NCCc1ccccc1	2%	-12%	23	-2	7%	1%	·
